Experimental data taken from the supplement of paper PMC10681739.

How the values were obtained:
[1] = biological target: T1, ETS1 (UniProt P14921); test: ETS1 binding intensity (PBM fluorescence), ETS1 alone (arbitrary fluorescence units); higher = stronger binding; details: ETS1 concentration 1 nM; RUNX1 concentration 0 nM
T1 sequence: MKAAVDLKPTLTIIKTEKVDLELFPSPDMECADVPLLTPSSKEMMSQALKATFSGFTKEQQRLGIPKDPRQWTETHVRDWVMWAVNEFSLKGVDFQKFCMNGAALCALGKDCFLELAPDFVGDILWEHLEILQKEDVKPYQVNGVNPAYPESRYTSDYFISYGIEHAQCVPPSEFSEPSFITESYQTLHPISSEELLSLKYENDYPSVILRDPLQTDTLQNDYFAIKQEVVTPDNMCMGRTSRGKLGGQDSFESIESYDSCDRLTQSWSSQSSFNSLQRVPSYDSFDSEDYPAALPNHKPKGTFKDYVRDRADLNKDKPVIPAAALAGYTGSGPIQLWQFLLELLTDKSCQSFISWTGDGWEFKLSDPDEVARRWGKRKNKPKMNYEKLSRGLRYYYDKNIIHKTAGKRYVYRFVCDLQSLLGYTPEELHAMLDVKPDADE

[2] = biological target: RUNX1 (UniProt Q01196); test: RUNX1 binding intensity (PBM fluorescence), RUNX1 alone (arbitrary fluorescence units); higher = stronger binding; details: RUNX1 concentration 2 nM; ETS1 concentration 0 nM
Description: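 Cooperative gcPBM on 36-bp genomic probes with neighbouring ETS1 and RUNX1 sites. Recombinant human RUNX1 (2 nM) was incubated alone or with ETS1 (25 nM) and detected with anti-RUNX1 antibody plus Alexa488 secondary. Values are medians over 4 replicate spots; the RUNX1+ETS1 data were normalised to the RUNX1-only data. The probes sit in constant array flanks that are not printed.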

[3] = biological target: T1, ETS1; test: ETS1 binding intensity (PBM fluorescence) in presence of RUNX1, normalised to ETS1-only experiment (arbitrary fluorescence units); higher = stronger binding; details: ETS1 concentration 1 nM; RUNX1 concentration 25 nM
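For RUNX1 binding intensity (PBM fluorescence), RUNX1 alone in this document: Full-length recombinant human RUNX1 bound to double-stranded 36-bp genomic probes on a high-density microarray, scored as Alexa488 fluorescence per spot via anti-RUNX1 antibody, median of four replicate spots.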

Sequence of RUNX1 (Q01196 whole entry): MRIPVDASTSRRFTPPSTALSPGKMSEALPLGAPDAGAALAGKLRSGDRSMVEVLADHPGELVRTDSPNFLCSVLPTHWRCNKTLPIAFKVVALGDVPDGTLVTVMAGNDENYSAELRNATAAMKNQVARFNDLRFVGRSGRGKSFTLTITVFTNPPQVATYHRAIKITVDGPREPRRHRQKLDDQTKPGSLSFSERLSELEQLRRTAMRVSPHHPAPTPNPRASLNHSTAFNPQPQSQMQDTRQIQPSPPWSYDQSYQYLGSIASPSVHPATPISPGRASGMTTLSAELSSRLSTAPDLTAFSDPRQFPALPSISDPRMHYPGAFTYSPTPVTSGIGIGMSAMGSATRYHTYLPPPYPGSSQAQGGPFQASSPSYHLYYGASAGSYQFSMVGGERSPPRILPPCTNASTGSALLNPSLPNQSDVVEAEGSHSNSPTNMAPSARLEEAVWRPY

Sequence	ETS1 binding intensity [1]	RUNX1 binding intensity [2]	ETS1 binding intensity [3]
GTGTGAAGGAAGTGTGAGATCAAACCACAGCTGGGT	457	874	–
CATGTGCTTCCGGCTTGATCTGTGGTTATTCTGGTT	1370	1270	2980
TCTCTTCTCCCCATCCGCCCGAGACCACAGCCACTC	509	–	–
CTCACAGAGCAAGTAGGATGTGGTTTCCAGGGGCTG	781	800	–
AGCTGCGGAGCATCCGCTGCGGTCCTCGCCGAGACC	450	–	–
TGTATGAAAAAAACAGGAAACCACAGAGAACTGAGG	2210	1060	–
TTTAAGGGCGGAAAGGCTTTAGCCGCAAAATGGCTT	547	–	–
TGCAGCTTCCTGTCTGAGGCTTTGTGGTCCTTTCAT	753	862	–
TGGGGAACGCTGCGGATGCTGCGGTAAACCATGCGA	643	1040	–
ATCAGAGCGGAAATCTCAGTCTTGTGTGGGGACCTG	1960	647	1820
CGAAAGTGACCGGAAGTAACCGCCGGGCCAAGATGG	17800	795	18200
GGTTGTGGAGTAGGATGTGGTGTCTAGCTTTCAGCA	588	–	–
TGAGCACAGTATTTCCTGTGGTTTCTATTGCATTTC	1010	1090	–
TTCAACAGGATGTGGGAACTTGACTCTCGCCGCAAA	3560	737	–
ATACTGAGTCATTTCCTGTGGTGTTATTGTGTTGTA	1760	993	2500
ACACAGGAAGCAAAAGTTAAGCTATAAAACCCGCAA	571	969	–
GGCCGGCTTCCGGGGCGGGTGGAAAGGAGCCACAAG	501	750	498
CACCCGCCCCCCGGAAGTGCCGGTGGTTGGGCTCCG	5120	703	7610
TAAAGCGGAAGGGGCCGGCTCTGCGGCCTGGCCGCT	553	–	–
CGGGAGGGGCAGGAAGCGGACTGCGGTGGGGAAGGG	2770	939	–
GGAGGGCTTCCTGCCCACCACCACCCACAGCAGCTG	730	–	–
GGCTGCGACTTCCGGACTGCTCCTGGCCGCAGGGGG	2070	813	2500
CCCACTCCACTTCCGCCACCGCCGCAGCCGCCGCTG	1430	1980	1420
TCCCCCACTTCCTGGCAGCAGCAGTGTGGTGAGGAG	845	879	996
GGACCGGAAGTAGGTTTCTACCCGACCGCATTTTAC	12100	889	43900
ATGGGGAACGGGAAATACGGCGGGAACCACAATCGC	734	777	1700

Sequence	ETS1 binding intensity [1]	RUNX1 binding intensity [2]	ETS1 binding intensity [3]
CTTCCTTCCCTTCCTTCTGCTCCCTCCCACAGCCGC	519	–	–
AGACCCGGAAATGGTGGGTGTTTCTTGCAACCACGG	1810	668	–
ACGGACAGAATTTCCTCCCCCGTCACCACAGCGACC	686	–	–
CCCAAGCTACGGAAGTTAAACCTCAAACATGAAATC	1110	1040	1420
TGGTTAAGCAGTGCAGGATGTGGGCTGCACTGCTAA	2590	–	–
GCCCAGGGCGGCCGGAAGTTTGCGGGGCGGGGCGGA	8880	754	–
CCCACCCTCGCCGGAAGCCGAGCGGTTTCTACATCA	2120	1110	–
GCACTGTAGGCAGGATGTGGGCAGGGGAAACTCAGG	3720	827	–
CCGGGCCTCCAGACGGAACTGTGGGCGAGGGGAGGG	470	–	–
GCGCGGACAGAGAAAGGATGTGGTATAGCAGAAAGT	1500	727	–
TAGTCCGCTACAGGAAGGTGGTCATCCTCGGATACC	1110	–	–
CTTTCGCTTCCTTTCCCCGCCTCTTAGTCCCGCAGA	464	–	–
GACTGGTTTCCTGGTTTTGATGTGGTTTAGAGAAAA	504	1080	630
TGTCGGGCGGATGTGTACCGGCGGTAATATAGTAAG	2300	753	2270
GCAACAGCGATCCCCGGAAACCACAAGGCGAGATGT	1660	1680	5080
TTTACTGAGAGGAAGTGGTTCTTGTGGGTGAAGGTC	2420	898	6070
GCCTGAAGGACTTCCGGGAACCGCAAAGCACGGTGT	1620	1500	3510
CAGAGACACCTGCGGAAGCCACAGGGAGGTCACAGA	495	–	613
AGGCCCGGATACCCGCCCCCAAAACCGCGTCCACAA	523	1040	1050
CAGACCAGCCCAGGAAACAAGGAACCACAAAGCCAC	656	842	2260
AGACAGGAGTTCAGGAAGCTGCGGTCTAGATTATGT	754	1210	6250
GCGCCATTTCCGCTGCGCAAGGCACCACAGGCCCTG	1140	–	943
GGGACGGGGAGGGCAGGATGTGGTCGCTCTTCCCTC	3320	822	9330
AAATCACGTACCCGGAAACCACATGCACAGAAGTGG	2010	980	2930
ATTAGAGGTAGAGGAAATACCACATGCAAAGGTTTG	793	785	1090
CCGTGGAAGGAAACGCTGCCAACCGCAACAGAAATG	479	1700	2770

Sequence	ETS1 binding intensity [1]	RUNX1 binding intensity [2]	ETS1 binding intensity [3]
GGCCCGGCCGGAAGAAGCCACCTCCCCCGCACGCGT	2410	849	2860
TCAGAACCAGGAAACTGAAGGCGGTTACTCCACATA	526	742	663
TGTTTACTTCCTGGAGGCACTTTGGTTTTTCTTTCT	490	–	325
ACGTAGACAGGAAAGTAATGTGGTTCAGGACTGAGT	746	–	766
ACCAGAACAGGAAATGTTAGTGGTTGAGTTAACGGT	3760	700	5800
GTTGTGCTCTTTCCTGCTTCCCGCAGTTTTTTAGTT	626	1470	921
GACAGTCATGTTTCAGGATGTGGTTTTAGCCAAAGG	1550	816	13200
GCCCCAGCCCCCGGATGTGGTGACAGAATCGATACT	3220	811	6050
CACCCGAACGGAAACACCTGCGGCTGAGGGGAGGGG	959	989	1110
AGGGACCCGGATGTCTGGTCTGCGGCTGCTCCTCTA	1460	756	2120
GTTCAGCGGACGGCTTCCTGCGGCTTGCTGGGGCCG	361	724	462
CGGTCAGGTCGCAGGAAACCACAGCGGCAGCGCGGC	732	1370	1870
AAGGACCGACCCGTTTTCCGCCCGCAGCGGAGCTTG	439	–	457
AGGGCATTTCCTTTGGGGCTGGTGGTCACGGACAAC	471	723	381
AATATACGGTGAGGATGTGGGCAAAAAACAAAGAGG	1060	809	1270
GGTTTCACTTCCTGCGTTGGGCCTTGTGGCCTCCTT	783	–	787
CCGGTCCGCTCGCCGGAAATGCGGGCTCTCCTGCCG	8400	815	10400
TTAGGCTCATGGGAAATGTGGTTTCTAAATCGCGGG	494	912	639
GTGTGGAAGGAGGAAGCGAGAATGTGGTTACTTAGG	718	868	1890
TGCCGGGCCCCGGATGTCACCGCAGCCGCCATCTTA	2460	968	6730
CACCGACCGGAAGGGCCCCAAGGATCCCCGCAGCAG	2130	831	2710
GCTACGGGTTCCCCGGATGGAGCCGCAGTCCGGCCG	858	–	715
GCTGTAGGAAATGTTATTCGCCGCGGTCAGGACAGG	546	–	710
GAAAACTAAGCAGGATGTGGTCTCGGCTGGAGCCTG	2730	657	5380
CCCACCCAGGAAGCCGTCCTAACCACAACAGCCCTC	514	4100	2580
AAGGGAGCCGCCCGGAAACCGCGCGGCAAAGATGCC	1560	734	2940

Sequence	ETS1 binding intensity [1]	RUNX1 binding intensity [2]	ETS1 binding intensity [3]
CTTACAGATAAGGAAACTGAGGTTAAAATGTAGGGG	681	–	656
GGTGCCAAGGGCAGAGGATGTGGTGAGGTGTGGAGG	999	–	4410
TGGCTACCCGGAAGGCGCGTTGGCTGCGGCTACGCA	549	–	926
GCACGTGTTTCCTGGGGCTGCACCACAGCACCACAC	444	–	497
GGAGGAAGGCAGGAAAGAAAGAGGTGGTTTCGGCAC	605	–	762
GCGATACGAGACTTCCTGCGGGCTCGTGACATCAGC	518	–	650
TAGGCCGGAAAGCACCACCGTCCTCCCGCAGGCCGC	455	–	386
AAGTCAGAGTTTACTTCCGAACCCACAGTGCCAAGC	423	–	486
GTCGTGTTTGGCTTCCTGTGGGCACGCCTGCGTAGC	589	–	516
TGAGCACTGAGCACTTCCTGTGGCTTCTGAAGCTCC	1860	–	2040
CTGGCAGGCCTCACTTCCTCACCACATGGCCCTCCC	543	–	640
ATTCTGCATCCTGTGCTCTTTCCATGAGACCACAAA	448	–	754
GCGCCCCGTCCTTCCGCAGCCCAACCGCCTCTTCCC	476	–	383
GAAAGCACGTGTTTCCTGCGGCTGCACCCCAGCACC	479	–	386
CTAGTTTCCTGTGGCTGCTATGACAAATGACCACAG	403	–	474
GGTACCAAGGGCAGAGGATGTGGTGAGGTGTGGAGG	940	–	3140
CACCTGCCTTGCTTCCTGCGGTGCAACCAGCGGGAG	444	–	520
CCCCAGGTTGCTTCCGTTCTGGGAACCGCGTCCTCG	1190	–	984
ACAGTTTCCTTGCTGTGATGTCAGCCCCCGCCGCAG	709	–	682
TTACACCCAAGGGATGTTGTTTGTGGGGGGCGGGGT	445	–	490
GGTCTGGAGGATGTTTGCAGCTGCTGTGGGTGGTGG	586	–	530
ACCACCCCCCGTTTCCTCCGAAGTGGTTGGTGCCTT	590	–	494
CCAGAGCAGGATGTTCTGCTGTGGCTAGATAAGCCC	907	–	916
